The record followed here is PubChem BioAssay.

Values joined by “and” are separate entries in the source; they are usually repeats but may differ in a detail not shown here. Identical values can stand only once. Results filed as inconclusive are left out. Active and inactive are the calls of the source. Rule as the data show it, unless noted: active = inhibition above about 80%; inactive = the rest.

Experiment [1] is described as follows: GFP-Q80 aggregate reduction, neuronal-like cells, cell-based, NGF-treated PC12, GFPQ80 (AID 1614).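 Also: lower means fewer inclusions and 0 means no inclusions at all.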 Particulars: PC12 NGF-treated GFP-polyQ80 inclusion reduction.
A short description of experiment [2]: compounds altering circadian rhythm period length – cell-based, LOPAC library, luminescence reporter (AID 2774; call rule not given here;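 also: values are relative to mean of DMSO wells on each plate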). Particulars: circadian reporter cells, at 7 µM, actives lie on both sides.
Experiment [3] has as its system Hepatitis C virus NS3 helicase. The experiment in a line: blockers of NS3h binding to ssDNA – biochemical, fluorescence polarization, LOPAC1280 library, primary screen (AID 687035; in the data active = inhibition above about 37%). Particulars: Purified HCV NS3 helicase, Cy5-dT15 ssDNA binding fluorescence polarization; stronger effect = higher value; concentration not given here. Background: Polarisation of emitted light reports the rotation of a fluorescent probe.

Experiment [4] in a line: compounds altering Cy5-DNA-NS3h complex signal – biochemical, LOPAC1280, artefact control for HCV NS3 helicase inhibitor project (AID 687037; call rule not given here). Particulars: Cy5-DNA-NS3h complex fluorescence interference counterscreen. Background: A counterscreen serves to expose hits that act by an unwanted route or on another target.
Experiment [5] is described as follows: viability loss in pontine glioma line – cell-based, SU-DIPG-XVII, MIPE5.0, CellTiter-Glo, qHTS, dose response (AID 1347060; cut-off not given, nearly all actives have AC50 up to about 26 µM). Particulars: CellTiter-Glo ATP luminescence.
Experiment [6] can be described thus: viability loss in pontine glioma line – cell-based, SU-DIPG-XIII, MIPE4.0, CellTiter-Glo, qHTS, dose response (AID 1347061; cut-off not given, nearly all actives have AC50 up to about 37 µM;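 also: cells exposed to compound for 48 hours before readout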). Particulars: CellTiter-Glo ATP luminescence.
A short description of experiment [7]: viability loss in pontine glioma line – cell-based, JHH-DIPG-1, MIPE4.0, CellTiter-Glo, qHTS, dose response (AID 1347062; cut-off not given, nearly all actives have AC50 up to about 27 µM). Particulars: JHH-DIPG-1 viability, CellTiter-Glo ATP luminescence. Background: In ATP-based viability assays light output follows the ATP content of the culture.
Experiment [8] in a line: viability loss in pontine glioma line – cell-based, SU-DIPG-IV, MIPE4.0, CellTiter-Glo, qHTS, dose response (AID 1347063; cut-off not given, nearly all actives have AC50 up to about 30 µM;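 also: compound exposure lasted 48 hours before the viability readout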). Particulars: CellTiter-Glo ATP luminescence.
Experiment [9] in a line: growth inhibition of DIPG cells – cell-based, MIPE4.0 library, CellTiter-Glo luminescence, qHTS (AID 1347066; cut-off not given, nearly all actives have AC50 up to about 30 µM;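 also: cells exposed to compound for 48 hours before readout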). Particulars: SU-DIPG-VI viability, CellTiter-Glo ATP luminescence.
A short description of experiment [10]: JHH-DIPG-1 glioma cell viability, MIPE5.0 library, CellTiter-Glo luminescence, qHTS (AID 1347067; cut-off not given, nearly all actives have AC50 up to about 26 µM;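 also: cells exposed to compound for 48 hours before readout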). Particulars: JHH-DIPG-1 glioma viability, CellTiter-Glo ATP luminescence.
Experiment [11] is described as follows: growth inhibition of DIPG cells – cell-based, MIPE5.0 library, qHTS (AID 1347068; cut-off not given, nearly all actives have IC50 up to about 30 µM). Particulars: SU-DIPG-XXV viability.
Experiment [12] can be described thus: blockers of cellular phospholipid synthesis – cell-based, LOPAC library, screen 4, primary screen (AID 1347384; call rule not given here). Particulars: animal cells, phospholipid biosynthesis inhibition screen; at 10 µM.
Experiment [13] is described as follows: growth inhibition, single agent or in combination, cell-based, chromothripsis tumors, cisplatin or BGB combos (AID 1671449).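 Also: cells exposed for 96 hours; 0% = vehicle DMSO and 100% = killing by high DMSO.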 Particulars: LFS_MB_P medulloblastoma cells.
Experiment [14] is described as follows: growth inhibition, single agent and combos, cell-based, chromothripsis tumors, cisplatin or BGB combos (AID 1671450).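 Also: cells exposed to compound for four days; 0% = vehicle DMSO and 100% = cell killing by high DMSO.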 Particulars: HDN33 neuroblastoma cells, stronger effect = higher value.
Experiment [15] can be described thus: growth inhibition, single agents and combos, HTB85, cell-based, BGB or cisplatin IC20 combos, synergistic combos for chromothripsis tumors (AID 1671453).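 Also: cells exposed for 96 hours before readout; 0% = vehicle DMSO and 100% = high DMSO killing control.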 Particulars: HTB85 osteosarcoma cells, drug combinations, stronger effect = higher value.
Experiment [16] is described as follows: growth inhibition, MDA-MB-436, cell-based, BGB or cisplatin combos, synergistic combos for chromothripsis tumors (AID 1671458; call rule not given here;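 also: cells exposed for 96 hours; 0% = vehicle DMSO and 100% = killing by high DMSO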). Particulars: MDA-MB-436 breast carcinoma growth inhibition, drug combinations, stronger effect = higher value.
The nature of experiment [17]: BT084 cell growth, single and combined drugs, ICGC_MB145, cisplatin and BGB IC40 combos (AID 1671461).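 Also: cells exposed to drugs for 96 hours; 0% = vehicle DMSO and 100% = high DMSO full killing control.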 Particulars: BT084 medulloblastoma cells, drug combinations, stronger effect = higher value.
A short description of experiment [18]: RCMB18 cell growth, single agent and combined, cisplatin and BGB IC40 combos (AID 1671462).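 Also: cells exposed to compound for four days.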 Particulars: RCMB18 medulloblastoma cells, stronger effect = higher value.
A short description of experiment [19]: CRL1545 cell growth, single agent and combined, cisplatin and BGB IC20 combos (AID 1671464).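 Also: cells exposed to compound for 96 hours before readout; 0% = vehicle DMSO and 100% = high DMSO killing control.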 Particulars: CRL1545 osteosarcoma cells, stronger effect = higher value.
The mark [20] stands for this setting: measured here: with BGB IC20 combination, at 0.5 µM.
Where [21] appears, read: measured here: with cisplatin IC20 combination, at 0.5 µM.

In [1], `NS(=O)(=O)c1cc2c(cc1Cl)NCNS2(=O)=O` returned an inclusion score of 2. In addition, the period change in [2] was 0.06 h (inactive). In addition, in [3], the inhibition (commonly the change of the read-out against control, counted positive when it falls) is -1% (inactive). Also, the fluorescence ratio (interference) in experiment [4] is 1 (inactive). Besides, the outcome in [5], in [6], in experiment [7], in [8], in experiment [9] and in [10] was inactive. Moreover, the compound was classed as inactive in experiment [11] and in experiment [12].
In the case of `N[C@@H](Cc1cc(I)c(Oc2cc(I)c(O)c(I)c2)c(I)c1)C(=O)O`, the compound was called inactive in experiment [5], in [6], in experiment [7], in experiment [10] and in experiment [11].
As to `CC1COc2c(N3CCN(C)CC3)c(F)cc3c(=O)c(C(=O)O)cn1c23` (stereo unspecified), the inclusion score in experiment [1] was found to be 2. In addition, the period change in [2] is 0.06 h (inactive). Besides, the inhibition in experiment [3] is -6% (inactive); in experiment [13] (at 0.5 µM, stronger effect = higher value) it was -15.2% (inactive) and -4.35% (inactive) and -7.1% (inactive); in [13] (measured here: combination with BGB IC20, at 0.005 µM), -17.1% and -18.6% and 40.6%; in experiment [13] (measured here: combination with BGB IC40, at 0.005 µM), -34.5% and 8.51% and 11.7%; in [13] (measured here: combination with BGB IC40, at 0.05 µM), -33.9% and 2.31% and 36%; in experiment [13] (measured here: combination with cisplatin, at 0.5 µM, stronger effect = higher value), -16.9% and 6.16% and -20.4%. For the same compound, the inhibition in experiment [13] (measured here: combination with cisplatin, at 5 µM, stronger effect = higher value) was -20.4% and -8.17% and -11.9%; in experiment [14] (BGB combo, at 5 µM) it was -21.1% and 5.47% and 15%; in experiment [14] (at 0.5 µM), -45.4% (inactive) and 10.2% (inactive) and 8.6% (inactive); in experiment [14] (cisplatin combo, at 5 µM), -32.1% and -5.63% and 10.7%; in [14] (setting [20]) it was -54.6% and 19.4% and 13%; in [14] (setting [21]), -40.5% and 0.068% and 0.136%. The inhibition was -44.6% and 1.17% and 11.7% in experiment [14] (single agent, at 5 µM); -45.9% (inactive) and 3.58% (inactive) and -0.61% (inactive) in [15] (at 0.5 µM); -68.8% and -8.08% and -9.45% in experiment [15] (measured here: with BGB IC20, at 0.5 µM); -49.9% and 8% and -6.03% in experiment [15] (measured here: with BGB IC20, at 5 µM); -39.2% and 5.61% and -11.8% in [15] (measured here: with cisplatin IC20, at 0.5 µM); -30.4% and 7.76% and -5.54% in experiment [15] (measured here: with cisplatin IC20, at 5 µM). Also, the inhibition was -34.4% and -4.7% and 18.3% in experiment [15] (single agent, at 5 µM); -34.5% (inactive) and -6.74% (inactive) and -3.04% (inactive) in [16] (at 0.5 µM); -25.6% and -3.95% and -7.27% in experiment [16] (measured here: BGB combination, at 0.5 µM); -17.4% and 1.21% and -4.78% in experiment [16] (measured here: BGB combination, at 5 µM); -57.3% and -9.51% and 4.2% in [16] (measured here: cisplatin combination, at 0.5 µM); -35.2% and 8.53% and -3.87% in experiment [16] (measured here: cisplatin combination, at 5 µM). In addition, the inhibition was -33.3% (inactive) and -1.31% (inactive) and 2.04% (inactive) in [17] (at 0.5 µM); -31.2% and 8.69% and -10.9% in [17] (cisplatin combination, at 0.5 µM); -9.85% and -7.87% and -3.96% in [17] (cisplatin combination, at 5 µM); -9.27% and 10.9% and 19.9% in experiment [17] (measured here: BGB IC40 combination 0.05 uM, at 0.05 µM); -20.1% and 7.2% and -8.12% in [17] (single agent, at 5 µM); -28.4% (inactive) and -8.12% (inactive) and -0.02% (inactive) in experiment [18] (at 0.5 µM). For the same compound, the inhibition in experiment [18] (cisplatin combo, at 5 µM) was -38.4% and 21.2% and 9.23%; in experiment [18] (measured here: BGB IC40 combination, at 0.05 µM), -5.79% and 25.7% and 5.62%; in experiment [18] (measured here: combination with cisplatin, at 0.5 µM), -28.1% and -3.73% and 27.4%; in experiment [18] (single agent, at 5 µM) it was -31.9% and -5.49% and -32%; in experiment [19] (at 0.5 µM) it was -60% (inactive) and 4.59% (inactive) and -24.8% (inactive); in experiment [19] (setting [20]), -68.3% and -3.25% and -47.6%. Further, the inhibition in experiment [19] (setting [21]) was -59.4% and 8.51% and -13.4%; in [19] (single agent, at 0.05 µM), -65.5% and -29.1% and 12%; in experiment [19] (single agent, at 5 µM), -39.6% and 8.31% and 10.5%. Moreover, the fluorescence ratio (interference) in experiment [4] was 0.9 (inactive). Also, the outcome in [5], in [6], in experiment [7], in [9], in experiment [10] and in [11] was inactive. Moreover, in [12], the compound was called inactive.
